Results taken from PubChem BioAssay.

assay: adipocyte viability effects, profiling panel, cell-based, 3T3-L1 adipocytes, calcein-AM fluorescence, 48 h, basal (AID 1163); conditions: 3T3-L1 adipocytes viability, higher = more signal
Also: test concentration not given here.

SMILES | z-score
COc1cc(CO)cc(I)c1O[C@H]1C=C(C(=O)NCCO)C[C@@H](N(CCN2CCOCC2)C(=O)C2CCCO2)[C@@H]1O (some centres undefined) | -0.786
O=C1C2C=CC(C(O)C(c3ccccc3)c3ccccc3)N(Nc3ccccc3F)C2C(=O)N1c1ccccc1 (centres undefined) | -0.368
COC(=O)C[C@H]1O[C@]2(C(=O)N(C)c3ccccc32)[C@@H](C)[C@@H]1[Si](C)(C)c1ccccc1 | 1.01
CC(C)(C)OC(=O)CC[C@]1(C(=O)N2CCOCC2)COC(c2ccc(OCCCO)cc2)=N1 | -0.492
C=C(CC1([C@@H](NP(=O)(c2ccccc2)c2ccccc2)[C@H]2C[C@@H]2CCCC)CC1)c1cccc(OC)c1 | -0.803
COc1ccc(C(=O)Nc2cccc(CN3C(=O)[C@]4(O[C@H](CC(=O)N(CCO)Cc5ccccc5)[C@@H]([Si](C)(C)c5ccc(OC)cc5)[C@@H]4C)c4ccccc43)c2)cc1 | 0.385
CC[C@@H](O[Si](C#C[Si](C(C)C)(C(C)C)C(C)C)(C(C)C)C(C)C)c1cn([C@H](CO)Cc2ccccc2)nn1 | -1.04

assay: HepG2 cell viability effects, profiling panel, calcein-AM fluorescence, 48 h, basal (AID 1164); conditions: higher = more signal

SMILES | z-score
COc1cc(Cc2cc3c(c(-c4ccccc4)n2)[Si](C(C)C)(C(C)C)OC3)cc(OC)c1OC | -0.305
COCCOC(=O)N1C(=O)[C@@]2(c3cc(C#CCC(C(=O)OC)C(=O)OC)ccc31)[C@H](C(N)=O)[C@H]1C(=O)O[C@H](c3ccccc3)[C@H](c3ccccc3)N1[C@@H]2c1ccccc1OCCO | 0.645
C[C@@]1([C@@H](NS(=O)(=O)c2cccc3cccnc23)c2ccc(-c3ccccc3)cc2)C[C@H]1C1CCCCC1 | -1.04
C=C(C(=O)CC[C@@H](OC(=O)c1ccccc1-c1ccccc1C(=O)O)c1ccc(CO)o1)C(C)C | 0.473
CCOC(=O)C1=CCC(c2cccn2C(=O)OC(C)(C)C)N(S(=O)(=O)c2ccc(C)cc2)C1 (centres undefined) | -0.168
O=C1N(Cc2ccccc2)c2ccccc2C[C@@]12N=C(c1ccc(OCCCO)cc1)O[C@H]2c1ccccc1 | -1.86
Cc1ccc(S[C@]2(C(=O)NC3CC3)CC(=O)N(C3Cc4ccccc4C3)[C@@H]2c2ccc(CO)cc2I)cc1 | 0.193
CCc1cccc(NC(=O)O[C@H]2[C@H](OC(=O)Nc3ccccc3-c3ccccc3)[C@H](OC(=O)Nc3ccccc3-c3ccccc3)[C@@H](OC)O[C@@H]2CO)c1 | -1.7
CC(C)C[C@H]1NC(=O)CNC(=O)[C@@]23C(=O)N[C@@H](Cc4ccccc4)C2[C@H](C)[C@@]2(C)O[C@H]2C3/C=C/C/C=C\CNC1=O (some centres undefined) | -0.899
C=C(/C=C\CNS(=O)(=O)c1ccc(C)cc1)[C@H](O)[C@H]1CCCN1S(=O)(=O)c1ccccc1[N+](=O)[O-] | -1.3
C[C@]1(C(=O)O)c2ccccc2C(=O)N(Cc2cc(C(F)(F)F)cc(C(F)(F)F)c2)[C@H]1c1ccc(CO)cc1 | -0.164
COC(=O)C(CC#Cc1ccc2c(c1)[C@]1(C(=O)N2)[C@H](c2ccc(OCCO)cc2)N2[C@H](c3ccccc3)[C@H](c3ccccc3)OC(=O)[C@H]2[C@@H]1C(N)=O)C(=O)OC | -0.188
CN1C(=O)C2C=CC(C(O)c3ccc(I)cc3)N(N(c3ccccc3)c3ccccc3)C2C1=O (centres undefined) | -0.0518
COc1ccc([Si](C)(C)[C@@H]2[C@@H](CC(=O)N(CCO)Cc3ccccc3)O[C@]3(C(=O)N(Cc4cccc(I)c4)c4ccccc43)[C@H]2C)cc1 | -1.59
COc1ccc([Si](C)(C)[C@H]2[C@H](CC(=O)N3CCC[C@H]3CO)O[C@@]3(C(=O)N(Cc4cccc(N5CCCCC5=O)c4)c4ccccc43)[C@@H]2C)cc1 | -0.134
O=C1C2C=CC(C(O)C3CCCCC3)N(Nc3ccccc3F)C2C(=O)N1c1ccccc1 (centres undefined) | -0.528
C=C(COC)/C(=C/C[C@@H](OC(C)=O)c1cccc(OCCO)c1)c1cnc2ccccc2c1 | -0.705
COC(=O)C1=CC(c2ccc(CO)cc2)=CC(C2CC2)N(Cc2cc3c(cc2Br)OCO3)C=C1C(=O)OC (centres undefined) | 0.522
O=C/C=C/c1ccc(-c2ccccc2)cc1 | -1.45
COc1ccc(C(O)C2C=CC3C(=O)N(C)C(=O)C3N2Nc2ccccc2)cc1 (centres undefined) | -0.393
COCCOC(=O)N1C(=O)[C@@]2(c3cc(C#CCNC(N)=O)ccc31)[C@H](c1ccccc1OCCO)N1[C@H](c3ccccc3)[C@H](c3ccccc3)OC(=O)[C@H]1[C@@H]2C(=O)N1CCCCCCC1 | 0.371
CC1C2C(CCCO)=CC(C3C(=O)N(C(N)=O)C(=O)C23)N1Cc1cccc(OC(F)(F)F)c1 (centres undefined) | 0.192
